Test results: PubChem BioAssay AID651791 (National Center for Advancing Translational Sciences (NCATS), 2012)
Inconclusive results are not listed. Activity calls are given as the source filed them. Calls come from the whole dose curve; as a rule, active = well fitted inhibition curve with a large enough effect; inconclusive = small, poorly fitted or top-dose-only effect; inactive = no such curve, though single readings can be large or run the other way.

Test: InCell qHTS Assay for Inhibitors of the mTORC1 Signaling Pathway in MEF (Tsc2-/-, p53-/-) Cells: Hit Validation;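 note: phospho-S6 Ser235/236 signal normalized to propidium iodide cell count per well; nearly all actives have a fitted effect of over 75% in size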
Conditions: phospho-rpS6 immunofluorescence, 24 h; activity change, negative = inhibition: at 38.3 µM (top of the series)
Potency is the fitted concentration of half-maximal effect.

| SMILES | activity change, negative = inhibition | Potency |
| --- | --- | --- |
| CCOC(=O)N1CCN(Cc2nc3cc(NC(=O)c4cccc(C)c4)ccc3n2C(C)C)CC1 | -100% | – |
| CCOc1ccccc1NS(=O)(=O)c1ccc(-c2cnc(C3CC3)o2)cc1 | -100% | – |
| CCN(CC)CC(C)CNC(=O)c1cc(-c2ccc(Br)s2)nc2ccccc12 (configuration not stated) | -14.3% | – |
| COc1ccccc1C(=O)Nc1ccc(-c2cc(C(F)(F)F)nn2-c2ccccc2)cc1 | -100% | – |
| COc1ccccc1C1C=C(c2ccc(Cl)cc2)Nc2nc(-c3ccc(Cl)cc3)nn21 (configuration not stated) | -100% | – |
| CC(C)CCNc1nc(Nc2ccccc2)c2cnn(C)c2n1 | -100% | – |
| COc1ccc(N2CC(c3nc(-c4cc(OC)c(OC)c(OC)c4)no3)CC2=O)cc1Cl (configuration not stated) | -100% | – |
| COc1ccc2nc(NC(=O)c3nc(S(=O)(=O)Cc4ccccc4)ncc3Cl)sc2c1 | – | 1.65 µM (active) |
| COc1ccccc1-c1noc(CSc2nc3ccc(C)cc3[nH]2)n1 | -100% | – |
| CCCCOc1ccc(Cn2c(=O)sc3ccccc32)cc1 | -100% | – |
| Cc1c(Cl)cccc1NC(=O)c1oc2ccc(S(=O)(=O)N3CCC4(CC3)OCCO4)cc2c1C | -22.5% | – |
| COc1ccc(S(=O)(=O)Nc2ccc3oc4c(c3c2)CCCC4)cc1 | -100% | – |
| COc1cc(NC(=O)CSc2ccc(-c3ccccn3)nn2)cc(OC)c1 | -100% | – |
| CCOC(=O)c1ccc(NC(=O)c2nc(S(=O)(=O)Cc3ccccc3)ncc2Cl)cc1 | – | 4.14 µM (active) |
| CCCOc1cccc(C2c3c(-c4ccccc4O)n[nH]c3C(=O)N2Cc2ccco2)c1 (configuration not stated) | -100% | – |
| CCOc1ccccc1NC(=O)Cn1nnc(C(=O)NCc2cccs2)c1N | -100% | – |
| COc1ccc(OC)c(C(=O)CC2(O)C(=O)N(Cc3ccccc3C)c3ccccc32)c1 (configuration not stated) | -100% | – |
| CCOC(=O)c1c(C)[nH]c(CCC(=O)Nc2cc(C)ccc2OC)c1C | -100% | – |
| Cc1cccc(NC(=O)Cn2cc(C(=O)c3ccco3)c3ccccc32)c1C | -100% | – |

| SMILES | activity change, negative = inhibition | Potency |
| --- | --- | --- |
| C#CC(C)(CC)NC(=O)Cn1nnc(-c2ccc(OCc3c(F)cccc3Cl)cc2)n1 (configuration not stated) | -100% | – |
| CCCCS(=O)(=O)c1oc(-c2ccc(F)cc2)nc1S(=O)(=O)c1ccccc1 | – | 2.07 µM (active) |
| O=C(CC1(O)C(=O)N(CCc2ccccc2)c2ccc(Br)cc21)c1ccccc1O (configuration not stated) | 1.72% | – |
| COc1ccc(N(Cc2ccccc2)C(=O)c2nc(S(C)(=O)=O)ncc2Cl)cc1 | – | 3.69 µM (active) |
| Cc1ccc(C2c3c(-c4ccccc4O)n[nH]c3C(=O)N2CCc2ccccc2)cc1 (configuration not stated) | -100% | – |
| Cc1c(C(=O)OC2CCC(C)CC2)[nH]c2c1C(=O)CC(c1ccccc1Cl)C2 (configuration not stated) | -100% | – |
| Cc1ccc(Nc2nc(C(N)=O)c(NC(=O)c3ccccc3Br)s2)cc1 | -17.8% | – |
| CCc1ccc(NC(=O)C2CCCN(S(=O)(=O)c3cccc4cccnc34)C2)cc1 (configuration not stated) | -100% | – |
| COc1ccc(OC)c(NC(=O)c2nc(S(=O)(=O)Cc3ccc(F)cc3)ncc2Cl)c1 | – | 2.61 µM (active) |
| CCNc1nc2c(c(=O)[nH]c(=O)n2C)n1CC(O)COc1ccc(Cl)cc1Cl (configuration not stated) | -100% | – |
| CN(CCCNC(=O)c1cc2c(Cl)nc3ccccc3c2s1)Cc1ccccc1 | -100% | – |
| Cc1cccn2c(Nc3ccccc3)c(-c3cccs3)nc12 | -100% | – |
| CCOc1c(Br)cc(C2CC(=O)Nc3cc4c(cc32)OCO4)cc1OC (configuration not stated) | -100% | – |
| Cc1ccc(C)c(CN2C(=O)C(=O)c3ccccc32)c1 | -100% | – |
| COc1ccc(S(=O)(=O)NCCc2csc3nc(-c4ccc(Cl)cc4)nn23)cc1C | -100% | – |
| Cc1ccc(S(=O)(=O)Nc2ccc3c(c2)c(C(=O)OC(C)C)c(C)n3S(=O)(=O)c2ccc(C)cc2)cc1 | -100% | – |
| Cc1nc2scc(C)n2c(=O)c1S(=O)(=O)Nc1ccc(N2CCOCC2)c(Cl)c1 | -100% | – |
| Cc1ccc(C)c(N2CCN(CCCNC(=O)C3COc4ccccc4C3)CC2)c1 (configuration not stated) | -100% | – |
